The nature of assay [1]: small molecules captured by biotinylated probe aFSTL3 – biochemical, small-molecule microarray, fluorescence 635/667, stem cell growth factor project, primary screen (AID 1064).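 Note: measures binding of the biotinylated anti-FSTL3 antibody to printed compounds.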 The conditions noted are these: higher = more signal.
Assay [2] in a line: binders from COS7 lysate, DM2A8 probe, primary screen, torsin A project, cell lysate, small-molecule microarray, fluorescence 635/667 (AID 1065). The conditions noted are these: higher = more signal, COS7 lysate expressing mutant human TOR1A.
The nature of assay [3]: small molecules captured by biotinylated probe aFGF2 – biochemical, small-molecule microarray, fluorescence 635/667, stem cell growth factor project, primary screen (AID 1067).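 Note: measures binding of biotinylated aFGF2 protein to printed compounds on slides; z-score merges feature fluorescence and signal-to-noise across triplicate slides.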 To be noted: higher = more signal.
A short description of assay [4]: small molecules captured by biotinylated probe aFGF10 – biochemical, small-molecule microarray, fluorescence 635/667, stem cell growth factor project, primary screen (AID 1071).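 Note: score merges 667 nm spot intensity and signal to noise from triplicate slides.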 The conditions noted are these: higher = more signal.
Assay [5] deals with Neurogenic locus notch homolog protein 2 (Homo sapiens) (UniProt Q04721). Description: small molecules binding Notch2 protein – biochemical, small-molecule microarray, 635 nm fluorescence, stem cell growth factors, primary screen (AID 1073). To be noted: higher = more signal.
Assay [6] deals with Pro-neuregulin-1, membrane-bound isoform (Homo sapiens) (UniProt Q02297). Nature of the assay: small molecules binding neuregulin-1 protein – biochemical, small-molecule microarray, fluorescence 635/667, psychiatric disease protein project, primary screen (AID 1075).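 Note: score combines 667 nm spot fluorescence with signal to noise.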 To be noted: NRG1 binding, 635 nm fluorescence, higher = more signal.
In assay [7] the test system is Neuregulin-1 EGF-like domain. Description: small molecules binding NRG1 EGF domain – biochemical, small-molecule microarray, 635 nm fluorescence, primary screen (AID 1081).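 Note: binding of the protein to compounds printed on small-molecule microarray slides.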 The conditions noted are these: higher = more signal.
Assay [8] can be described thus: FRG1 expression reporter modulators in myotubes – cell-based, C2C12 myotubes, firefly/Renilla luciferase, luminescence, FRG1 inhibition for FSHD, primary screen (AID 1084). To be noted: FRG1 promoter luciferase, higher = more signal, called active from +8 up or from −8 down.
Assay [9] is described as follows: small molecules captured by biotinylated probe aFST – biochemical, small-molecule microarray, fluorescence 635/667, stem cell growth factor project, primary screen (AID 1086).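 Note: score merges 667 nm fluorescence with signal-to-noise of each printed compound spot.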 To be noted: higher = more signal.
A short description of assay [10]: binders of probe aHhip on microarray, primary screen, stem cell growth factor project, biochemical, small-molecule microarray, fluorescence 635/667 (AID 1087).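 Note: score merges spot fluorescence at 667nm with spot signal to noise ratio.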 To be noted: higher = more signal.
In assay [11] the test system is PRMT1 (protein arginine N-methyltransferase 1). Description: small molecules binding arginine methyltransferase PRMT1 – biochemical, small-molecule microarray, 635 nm fluorescence, primary screen (AID 1088).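 Note: binding of Prmt1 protein to compounds spotted on small-molecule microarray slides.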 To be noted: higher = more signal.
Assay [12] is described as follows: growth effects on S. cerevisiae YJM789 – YJM789 clinical isolate, OD600, 24 h, basal, primary screen (AID 1089).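 Note: growth of clinical yeast isolate S. cerevisiae YJM 789 seeded 1000 cells per well; test concentration not given here.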 The conditions noted are these: higher = more signal, called active from +8 up or from −8 down.
Assay [13] can be described thus: S. pombe growth modifiers, basal conditions – strain 972, OD600, 24 h, no modulator, primary screen (AID 1090).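 Note: basal condition with compound alone and no growth modifier present; test concentration not given here.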 To be noted: S. pombe 972 growth, higher = more signal, called active from +8 up or from −8 down.
A short description of assay [14]: budding yeast growth modifiers under rapamycin – strain BY4716, OD600, 96 h, primary screen (AID 1091). Note: test concentration not given here. To be noted: S. cerevisiae BY4716 + rapamycin, higher = more signal, called active from +8 up or from −8 down.
Assay [15] concerns the target Torsin-1A-interacting protein 2 (Homo sapiens) (UniProt Q8NFQ8). Nature of the assay: small molecules binding lysate-expressed LULL1 – cell lysate, human LULL1 lysate, 635/667 nm fluorescence, primary screen (AID 1092).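 Note: probe is lysate of COS7 cells overexpressing human LULL1; score merges per-feature 667 nm fluorescence with signal-to-noise.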 The conditions noted are these: small-molecule microarray, hLULL1 lysate binding, 635 nm fluorescence; higher = more signal.
Assay [16] in a line: optical density change of DRC41 E. coli – strain DRC41, OD650, 24 h, E. coli filamentation project, primary screen (AID 1093).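 Note: MC1000 strain lacking acrAB efflux and sulA so SOS filamentation is blocked; test concentration not given here.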 The conditions noted are these: E. coli DRC41 growth, higher = more signal, called active from +8 up or from −8 down.
Assay [17] in a line: probe aLefty2 binding to arrayed compounds – biochemical, biotinylated probe, 635/667 nm fluorescence, primary screen (AID 1094).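 Note: score merges spot fluorescence near 667 nm with spot signal-to-noise ratio.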 The conditions noted are these: small-molecule microarray, higher = more signal.
Assay [18] concerns Noggin (protein binding on small-molecule microarray). Nature of the assay: small molecules binding Noggin protein – biochemical, 635/667 nm fluorescence, primary screen (AID 1095).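 Note: score merges 667 nm feature fluorescence with signal to noise over triplicate slides.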 The conditions noted are these: 635 nm fluorescence, higher = more signal.
Assay [19] concerns the target Neurogenic locus notch homolog protein 3 (Homo sapiens) (UniProt Q9UM47). Nature of the assay: small molecules binding NOTCH3 protein – biochemical, 635/667 nm fluorescence, primary screen (AID 1096). The conditions noted are these: small-molecule microarray, 635 nm fluorescence, higher = more signal.
Assay [20] can be described thus: probe aEGFR binding to arrayed compounds – biochemical, biotinylated probe, 635/667 nm fluorescence, primary screen (AID 1097).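 Note: probe is a biotinylated anti-EGFR antibody binding compounds printed on slides; score combines fluorescence near 667 nm and signal to noise of each spot.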 The conditions noted are these: small-molecule microarray, higher = more signal.

Active and inactive are the calls of the source.

Chain of Neurogenic locus notch homolog protein 3 (Homo sapiens) (Q9UM47 whole entry, looked up): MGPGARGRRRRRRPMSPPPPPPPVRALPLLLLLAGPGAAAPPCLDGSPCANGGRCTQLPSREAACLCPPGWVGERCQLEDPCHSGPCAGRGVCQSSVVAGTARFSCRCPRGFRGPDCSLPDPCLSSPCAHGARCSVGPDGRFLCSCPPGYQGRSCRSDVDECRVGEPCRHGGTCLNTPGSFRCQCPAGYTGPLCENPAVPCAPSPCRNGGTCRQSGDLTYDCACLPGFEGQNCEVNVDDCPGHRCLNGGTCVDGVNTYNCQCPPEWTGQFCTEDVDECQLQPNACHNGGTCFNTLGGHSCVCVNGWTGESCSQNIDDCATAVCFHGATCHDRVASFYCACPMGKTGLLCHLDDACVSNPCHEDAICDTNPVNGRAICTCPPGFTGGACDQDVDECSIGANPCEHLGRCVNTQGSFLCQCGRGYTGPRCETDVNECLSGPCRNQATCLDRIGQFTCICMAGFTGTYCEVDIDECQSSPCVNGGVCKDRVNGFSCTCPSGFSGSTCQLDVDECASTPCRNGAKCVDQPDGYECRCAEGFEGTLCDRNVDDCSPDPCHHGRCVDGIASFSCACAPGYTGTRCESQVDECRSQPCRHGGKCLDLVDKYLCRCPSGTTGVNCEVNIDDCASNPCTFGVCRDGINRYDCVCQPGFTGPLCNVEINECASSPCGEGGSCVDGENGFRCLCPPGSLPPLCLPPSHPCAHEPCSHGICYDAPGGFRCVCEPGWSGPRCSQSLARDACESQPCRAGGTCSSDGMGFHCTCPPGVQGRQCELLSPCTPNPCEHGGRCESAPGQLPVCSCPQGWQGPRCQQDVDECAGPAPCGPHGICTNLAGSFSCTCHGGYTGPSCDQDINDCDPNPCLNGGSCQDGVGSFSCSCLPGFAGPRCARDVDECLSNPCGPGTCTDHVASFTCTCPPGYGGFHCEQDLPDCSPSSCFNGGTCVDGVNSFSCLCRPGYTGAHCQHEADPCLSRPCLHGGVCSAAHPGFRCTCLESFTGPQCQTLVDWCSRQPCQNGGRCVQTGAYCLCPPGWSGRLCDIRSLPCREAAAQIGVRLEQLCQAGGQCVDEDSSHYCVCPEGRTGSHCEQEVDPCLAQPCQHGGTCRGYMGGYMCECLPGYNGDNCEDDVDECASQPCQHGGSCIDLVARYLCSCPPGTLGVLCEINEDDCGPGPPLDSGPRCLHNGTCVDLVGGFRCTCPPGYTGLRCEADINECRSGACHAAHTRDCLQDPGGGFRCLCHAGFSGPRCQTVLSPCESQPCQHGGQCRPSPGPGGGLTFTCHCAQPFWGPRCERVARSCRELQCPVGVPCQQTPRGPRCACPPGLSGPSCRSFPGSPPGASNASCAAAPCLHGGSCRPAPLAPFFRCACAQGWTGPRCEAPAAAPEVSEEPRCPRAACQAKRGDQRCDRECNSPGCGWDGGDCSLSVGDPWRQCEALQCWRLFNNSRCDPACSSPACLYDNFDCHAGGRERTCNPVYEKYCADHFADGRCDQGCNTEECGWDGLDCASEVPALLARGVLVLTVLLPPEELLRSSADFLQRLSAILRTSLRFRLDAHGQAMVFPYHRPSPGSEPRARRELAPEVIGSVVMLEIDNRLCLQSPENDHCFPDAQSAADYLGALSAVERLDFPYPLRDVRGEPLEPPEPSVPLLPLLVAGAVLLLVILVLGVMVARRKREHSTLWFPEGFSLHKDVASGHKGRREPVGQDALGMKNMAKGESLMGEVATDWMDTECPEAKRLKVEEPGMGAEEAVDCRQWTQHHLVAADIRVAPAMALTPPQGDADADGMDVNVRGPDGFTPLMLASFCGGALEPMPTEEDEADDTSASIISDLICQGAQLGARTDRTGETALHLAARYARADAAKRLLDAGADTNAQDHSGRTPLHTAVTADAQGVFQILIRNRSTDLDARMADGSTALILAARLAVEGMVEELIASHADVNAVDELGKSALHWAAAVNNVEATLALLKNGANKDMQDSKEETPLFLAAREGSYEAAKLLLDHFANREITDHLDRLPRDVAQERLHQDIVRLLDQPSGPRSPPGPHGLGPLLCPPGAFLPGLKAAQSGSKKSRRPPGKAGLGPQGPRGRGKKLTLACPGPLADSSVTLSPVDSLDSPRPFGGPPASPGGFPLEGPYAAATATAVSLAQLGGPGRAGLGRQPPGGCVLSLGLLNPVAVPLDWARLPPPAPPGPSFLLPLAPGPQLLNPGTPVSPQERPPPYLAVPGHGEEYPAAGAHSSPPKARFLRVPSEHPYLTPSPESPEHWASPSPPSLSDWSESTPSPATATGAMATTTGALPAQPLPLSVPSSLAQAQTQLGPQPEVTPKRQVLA
Chain of Pro-neuregulin-1, membrane-bound isoform (Homo sapiens) (Q02297 whole entry, looked up, the tested form may be a part, canonical isoform): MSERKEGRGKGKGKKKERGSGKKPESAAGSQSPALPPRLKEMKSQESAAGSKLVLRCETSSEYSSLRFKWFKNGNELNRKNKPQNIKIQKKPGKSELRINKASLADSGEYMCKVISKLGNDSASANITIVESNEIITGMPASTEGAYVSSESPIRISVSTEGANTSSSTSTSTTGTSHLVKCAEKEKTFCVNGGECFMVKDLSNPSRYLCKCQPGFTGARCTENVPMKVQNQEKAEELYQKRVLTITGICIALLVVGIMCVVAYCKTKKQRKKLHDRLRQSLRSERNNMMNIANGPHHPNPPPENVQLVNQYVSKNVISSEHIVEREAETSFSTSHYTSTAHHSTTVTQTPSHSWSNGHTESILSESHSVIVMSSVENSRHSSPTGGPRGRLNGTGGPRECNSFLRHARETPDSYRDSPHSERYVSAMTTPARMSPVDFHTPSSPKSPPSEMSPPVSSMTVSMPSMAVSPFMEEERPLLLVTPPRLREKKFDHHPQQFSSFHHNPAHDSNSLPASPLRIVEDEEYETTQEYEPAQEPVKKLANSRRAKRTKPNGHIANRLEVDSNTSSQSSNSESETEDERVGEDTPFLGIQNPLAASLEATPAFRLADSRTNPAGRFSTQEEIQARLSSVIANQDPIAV
Chain of Torsin-1A-interacting protein 2 (Homo sapiens) (Q8NFQ8 whole entry, looked up): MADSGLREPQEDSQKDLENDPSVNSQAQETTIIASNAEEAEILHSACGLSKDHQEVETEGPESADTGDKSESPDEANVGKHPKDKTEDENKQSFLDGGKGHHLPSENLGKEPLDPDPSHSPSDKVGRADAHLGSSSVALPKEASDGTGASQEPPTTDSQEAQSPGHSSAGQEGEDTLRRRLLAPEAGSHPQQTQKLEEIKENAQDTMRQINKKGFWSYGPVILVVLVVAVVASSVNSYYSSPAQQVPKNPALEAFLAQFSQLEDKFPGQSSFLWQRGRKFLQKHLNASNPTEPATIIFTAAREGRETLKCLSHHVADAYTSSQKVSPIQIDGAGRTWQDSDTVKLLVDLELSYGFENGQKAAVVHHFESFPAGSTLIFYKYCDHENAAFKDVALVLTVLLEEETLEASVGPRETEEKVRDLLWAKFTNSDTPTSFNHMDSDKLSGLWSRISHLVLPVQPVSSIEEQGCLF

As to `CC1CC/C=C\[C@H]2OC34C=CCN(Cc5ccccc5)C(=O)[C@H]3N(CCCCCO)C(=O)[C@@H]4C2C(=O)O1` (stereo not given in full), the composite z-score in [1] is 0.158; in assay [2] it was -0.467; in assay [3], -0.149; in [4], 0.155; in assay [5], -0.864; in assay [6], -0.68. For the same molecule, the composite z-score in [7] was 1.5; in [9], -0.677; in assay [10], -0.312; in [11], -0.822; in assay [15], -0.259; in assay [17], -0.166. The composite z-score in assay [18] was -1.07; in assay [19], -0.629; in [20], -0.206. In addition, the z-score was 0.367 (inactive) in assay [8]; 0.0898 (inactive) in assay [12]; 0.0077 (inactive) in [13]; -0.506 (inactive) in assay [14]; -0.964 (inactive) in [16].

Regarding `C=CCNC(=O)[C@@H]1[C@H]2C(=O)O[C@H](c3ccccc3)[C@H](c3ccccc3)N2[C@H](c2ccccc2OCCO)[C@@]12C(=O)Nc1ccc(C#CC3=CCCCC3)cc12`, the composite z-score is -0.098 in [1]; 0.571 in assay [2]; 0.0368 in assay [3]; 0.865 in assay [4]; 1.25 in assay [5]; 0.948 in assay [6]. The composite z-score in assay [7] was determined as 1.12; in assay [9] it was 0.639; in [10], 0.134; in [11], 1.55; in assay [15], 2.75; in assay [17], 0.058. Also, the composite z-score in assay [18] was 0.983; in assay [19], 1.11; in [20], -0.0185. In addition, the z-score in assay [8] was 0.0472 (inactive); in assay [12] it was 1.05 (inactive); in assay [13] it was -3.5 (inactive); in assay [14], 2.87 (inactive); in assay [16], 1.47 (inactive).

For the molecule `COC(=O)[C@@]1(Cc2ccc(OC)cc2)[C@H]2c3cc(C(=O)N4CCCC4)n(Cc4ccccn4)c3C[C@H]2CN1C(=O)c1ccccc1`, the composite z-score in assay [1] is 0.381; in [2], 0.765; in assay [3], 0.396; in assay [4], 1.11; in [5] it was 1.66; in assay [6], 2.1. For the same molecule, the composite z-score in [7] turned out to be 1.4; in [9], 1.01; in assay [10] it was 0.501; in [11] it was 0.897; in assay [15], 3.86; in assay [17] it was 0.346. Further, the composite z-score was -0.404 in assay [18], 0.979 in assay [19] and 0.155 in [20]. In addition, the z-score in assay [8] is 2.78 (inactive); in assay [12] it was 0.627 (inactive); in assay [13] it was 0.482 (inactive); in [14] it was 1.33 (inactive); in assay [16], 0.245 (inactive).

`C=CCC(OC(C)=O)[C@@H]1[C@@H](N(Cc2ccc(-c3cccc(C(F)(F)F)c3)o2)C(=O)c2ccc(C)cc2)c2cc(OCCCO)ccc2N1C(=O)c1ccc(-c2ccccc2)cc1` (stereo not given in full): the composite z-score is -0.322 in assay [1]; -0.179 in assay [2]; -0.129 in assay [3]; 0.265 in assay [4]; 0.0105 in assay [5]; -0.416 in [6]. Also, the composite z-score in assay [7] was -0.515; in assay [9], 0.137; in [10], -0.214; in assay [11], 0.0003; in assay [15], 0.476; in assay [17] it was -0.194. Moreover, the composite z-score was 0.507 in [18], 0.46 in [19] and -0.139 in assay [20]. Besides, the z-score is 0.887 (inactive) in [8]; 0.0652 (inactive) in assay [12]; -1.07 (inactive) in assay [13]; 0.271 (inactive) in [14]; 1.03 (inactive) in assay [16].

Consider `COc1ccc(CCN2C(=O)[C@@]3(Cc4ccccc42)c2ccccc2C(=O)N(Cc2ccccc2Cl)[C@H]3c2ccc(CO)cc2)cc1`, for which the composite z-score is 0.451 in [1]; -0.73 in [2]; -0.0744 in assay [3]; -0.249 in [4]; -0.13 in [5]; -0.221 in [6]. Also, the composite z-score in [7] is 0.834; in [9] it was -0.285; in assay [10], -0.0994; in assay [11], 1.34; in assay [15], 0.494; in assay [17], -0.126. Besides, the composite z-score is -1.05 in assay [18], -0.981 in [19] and -0.169 in assay [20]. Besides, the z-score in assay [8] is -0.236 (inactive); in assay [12], -0.411 (inactive); in assay [13], -1.51 (inactive); in assay [14], -1.24 (inactive); in assay [16], 0.169 (inactive).

Source of the values: PubChem BioAssay.
